Data reported in PubChem BioAssay (NCATS).
Records with an inconclusive call do not appear. Values without a mark were called inactive. Activity calls are given as the source filed them. Calls come from the whole dose curve; as a rule, active = well fitted curve in the direction sought with a large enough effect; inconclusive = small, poorly fitted or top-dose-only effect, or another doubt; inactive = no such curve, though single readings can be large; an effect the other way counts as inactive or inconclusive.

Legend:
[1] = target: Glutathione peroxidase 1 (Homo sapiens) (UniProt P07203); experiment: Primary qHTS Assay for Inhibitors of Recombinant Selenoprotein Glutathione Peroxidase 1 (GPX1) (AID 1845191); note: nearly all actives have a fitted effect of over 65% in size
Glutathione peroxidase 1 (Homo sapiens), sequence (P07203 whole entry, looked up): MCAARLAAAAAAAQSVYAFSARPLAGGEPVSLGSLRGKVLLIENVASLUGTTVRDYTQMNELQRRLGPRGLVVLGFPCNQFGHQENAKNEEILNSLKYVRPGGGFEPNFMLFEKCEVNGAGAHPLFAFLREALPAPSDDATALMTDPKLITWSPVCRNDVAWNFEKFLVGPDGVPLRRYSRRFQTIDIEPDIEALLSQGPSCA
In short: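 10 nM GPX1 + cpd, 30 min RT; start w/ 1 mM GSH, 0.5 mM cumene hydroperoxide, 0.5 mM NADPH, 100 nM GR, 0.01% BSA; buffer 50 mM Tris-HCl pH 7.5, 2 mM EDTA, 150 mM NaCl; Fl 340/450, 0 & 15 min.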

[2] = target: Phospholipid hydroperoxide glutathione peroxidase GPX4 (Homo sapiens) (UniProt P36969); experiment: Primary qHTS Assay for Inhibitors of Recombinant Selenoprotein Glutathione Peroxidase 4 (GPX4) (AID 1845192); note: nearly all actives have a fitted effect of over 65% in size; for activity change, negative = inhibition: % is set by controls: 0 for no effect and ±100 for the full control effect
Phospholipid hydroperoxide glutathione peroxidase GPX4 (Homo sapiens), sequence (P36969 whole entry, looked up): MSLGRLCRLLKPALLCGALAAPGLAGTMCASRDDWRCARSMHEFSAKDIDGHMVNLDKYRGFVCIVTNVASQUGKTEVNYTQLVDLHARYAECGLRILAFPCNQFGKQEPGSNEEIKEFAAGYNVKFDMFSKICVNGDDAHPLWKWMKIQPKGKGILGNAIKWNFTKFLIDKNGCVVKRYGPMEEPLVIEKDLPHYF
In short: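 NADPH consumption, followed by fluorescence at 340/450 nm between 0 and 15 min, reports GPX4 activity via coupled glutathione reductase (100 nM). Enzyme 200 nM was pre-exposed to compound 30 min; 0.5 mM cumene hydroperoxide and 1 mM GSH served as substrates.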

[3] = Quantitative High-Throughput drug screen in 47 multiple myeloma cell lines against the NCATS MIPE library collection: FR4_PLB cell viability assay (AID 1918924; note: nearly all actives have a fitted effect of over 35% in size; note: potency is the fitted concentration of half-maximal effect)
In short: (§1)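 Primary qHTS used for cherry-picking: cells at 500/well, library compounds for 48 h (37C, 5% CO2), luminescent ATP assay.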

[4] = Quantitative High-Throughput drug screen in 47 multiple myeloma cell lines against the NCATS MIPE library collection: Delta47_JCRB cell viability assay (AID 1918925; note: nearly all actives have a fitted effect of over 45% in size; note: potency is the fitted concentration of half-maximal effect)
In short: (§2)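 qHTS of the MIPE 4.0 collection: 500 myeloma cells/well, 48 h drug exposure at 37C in 5% CO2, then CellTiter-Glo for 5 min at room temperature before luminescence reading.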

[5] = Quantitative High-Throughput drug screen in 47 multiple myeloma cell lines against the NCATS MIPE library collection: EJM_DSMZ cell viability assay (AID 1918926; note: nearly all actives have a fitted effect of over 30% in size; note: potency is the fitted concentration of half-maximal effect)
In short: as §2

[6] = Quantitative High-Throughput drug screen in 47 multiple myeloma cell lines against the NCATS MIPE library collection: AMO1_DSMZ cell viability assay (AID 1918927; note: nearly all actives have a fitted effect of over 30% in size; note: potency is the fitted concentration of half-maximal effect)
In short: as §2

[7] = Quantitative High-Throughput drug screen in 47 multiple myeloma cell lines against the NCATS MIPE library collection: ARP1_JJKsccF8 cell viability assay (AID 1918928; note: nearly all actives have a fitted effect of over 40% in size; note: potency is the fitted concentration of half-maximal effect)
In short: (§3)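 Luminescence from CellTiter-Glo, taken after 5 min at room temperature, reports cellular ATP as viability. Cells (500 per well) had been treated 48 h at 37 °C with MIPE 4.0 compounds, scaled between DMSO and medium-only controls.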

[8] = Quantitative High-Throughput drug screen in 47 multiple myeloma cell lines against the NCATS MIPE library collection: ARD_JJKsccE7 cell viability assay (AID 1918929; note: potency is the fitted concentration of half-maximal effect)
In short: as §2

[9] = Quantitative High-Throughput drug screen in 47 multiple myeloma cell lines against the NCATS MIPE library collection: Karpas620_DSMZ cell viability assay (AID 1918959); note: nearly all actives have a fitted effect of over 30% in size; note: potency is the fitted concentration of half-maximal effect
In short: as §1

[10] = Quantitative High-Throughput drug screen in 47 multiple myeloma cell lines against the NCATS MIPE library collection: KMM1_JCRB cell viability assay (AID 1918960); note: nearly all actives have a fitted effect of over 30% in size; note: potency is the fitted concentration of half-maximal effect;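 for viability (% of DMSO): 100% = DMSO-treated cells and 0% = medium-only wells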
In short: as §3

[11] = Quantitative High-Throughput drug screen in 47 multiple myeloma cell lines against the NCATS MIPE library collection: KHM11_PLB cell viability assay (AID 1918962); note: nearly all actives have a fitted effect of over 35% in size; note: potency is the fitted concentration of half-maximal effect
In short: as §1

[12] = Quantitative High-Throughput drug screen in 47 multiple myeloma cell lines against the NCATS MIPE library collection: JIM3_ECACC cell viability assay (AID 1918963; note: nearly all actives have a fitted effect of over 35% in size; note: potency is the fitted concentration of half-maximal effect)
In short: as §1

[13] = Quantitative High-Throughput drug screen in 47 multiple myeloma cell lines against the NCATS MIPE library collection: JIM1_ECACC cell viability assay (AID 1918964; note: potency is the fitted concentration of half-maximal effect)
In short: as §2

[14] = Quantitative High-Throughput drug screen in 47 multiple myeloma cell lines against the NCATS MIPE library collection: Karpas417_ECACC cell viability assay (AID 1918961); conditions: Karpas417 myeloma viability, CellTiter-Glo ATP luminescence, 48 h; viability (% of DMSO): at 45.8 µM (top of the series); note: potency is the fitted concentration of half-maximal effect
In short: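 We plated 500 myeloma cells per well, pinned in MIPE 4.0 compounds, and incubated for 48 hours at 37C. ATP was then quantified with CellTiter-Glo, with DMSO and media-only wells defining 100% and 0%.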

SMILES	Potency [1]	Potency [2]	Potency [3]	Potency [4]	Potency [5]	Potency [6]	Potency [7]	Potency [8]	Potency [9]	Potency [10]	Potency [11]	Potency [12]	Potency [13]	outcome [1]	activity change, negative = inhibition [2]	Potency [14]
CN(C)CCN1C(=O)c2cccc3cc(N)cc(c23)C1=O	inactive	inactive	23.5 µM (active)	11.8 µM (active)	23.5 µM (active)	4.18 µM (active)	20.9 µM (active)	29.6 µM (active)	26.4 µM (active)	18.7 µM (active)	7.43 µM (active)	14.8 µM (active)	18.7 µM (active)	–	–	–
COc1cc(C)c(Sc2cnc(NC(=O)c3ccc(CNC(C)C(C)(C)C)cc3)s2)cc1C(=O)N1CCN(C(C)=O)CC1 (stereo not given)	inactive	inactive	20.9 µM (active)	2.09 µM (active)	18.7 µM (active)	5.26 µM (active)	16.6 µM (active)	4.69 µM (active)	8.33 µM (active)	3.32 µM (active)	14.8 µM (active)	–	1.48 µM (active)	–	–	–
Nc1nc2c(c(=O)[nH]1)N(C=O)[C@H](CNc1ccc(C(=O)N[C@@H](CCC(=O)O)C(=O)O)cc1)CN2	inactive	inactive	inactive	inactive	inactive	inactive	inactive	–	inactive	inactive	inactive	inactive	inactive	–	–	–
Cn1cc(C[C@@H](N)C(=O)O)c2ccccc21	–	–	inactive	inactive	inactive	inactive	inactive	–	inactive	inactive	–	inactive	–	inactive [at 9.52 µM]	0.696% [at 9.73 µM]	–
C[C@@H]1CC[C@@]2(OC1)OC1CC3C4CC=C5CC(O)CCC5(C)C4CCC3(C)C1[C@@H]2C (stereo not given in full)	inactive	inactive	inactive	inactive	inactive	inactive	inactive	inactive	inactive	inactive	inactive	inactive	inactive	–	–	–
Oc1ccc(-c2ccc(-c3cc(Nc4cccc(CNC5CC5)c4)n[nH]3)cc2)c(O)c1	inactive	inactive	0.935 µM (active)	0.469 µM (active)	0.935 µM (active)	1.32 µM (active)	4.18 µM (active)	1.18 µM (active)	1.18 µM (active)	0.743 µM (active)	0.743 µM (active)	1.87 µM (active)	0.264 µM (active)	–	–	0.833 µM (active)
COc1ccc([C@@H]2CNC(=O)C2)cc1OC1CCCC1	inactive	inactive	inactive	3.72 µM (active)	inactive	inactive	inactive	inactive	inactive	–	10.5 µM (active)	–	–	–	–	inactive
O=C(c1ccc(F)cc1)N1CCC[C@H](c2nc(-c3ccc(F)cc3)no2)C1	inactive	inactive	inactive	inactive	inactive	inactive	inactive	inactive	inactive	inactive	–	–	inactive	–	–	inactive
CCOC(=O)C1=C(C)NC(=S)NC1c1cccc(O)c1 (stereo not given)	inactive	inactive	0.0187 µM (active)	0.0166 µM (active)	0.0469 µM (active)	0.662 µM (active)	0.105 µM (active)	0.833 µM (active)	–	0.469 µM (active)	–	0.0372 µM (active)	0.296 µM (active)	–	–	–
CC(C)[C@H](CO)Nc1nc(Nc2cccc(Cl)c2)c2ncn(C(C)C)c2n1	inactive	inactive	16.6 µM (active)	18.7 µM (active)	23.5 µM (active)	inactive	23.5 µM (active)	–	inactive	inactive	–	–	–	–	–	–
NC(=NCCCCCCN=C(N)N=C(N)Nc1ccc(Cl)cc1)N=C(N)Nc1ccc(Cl)cc1	inactive	inactive	16.6 µM (active)	2.64 µM (active)	2.64 µM (active)	23.5 µM (active)	8.33 µM (active)	–	18.7 µM (active)	18.7 µM (active)	5.9 µM (active)	8.33 µM (active)	23.5 µM (active)	–	–	20.9 µM (active)
COC[C@H](NC(=O)c1cnc(C)s1)C(=O)N[C@@H](COC)C(=O)N[C@@H](Cc1ccccc1)C(=O)[C@@]1(C)CO1	inactive	inactive	0.0469 µM (active)	0.0372 µM (active)	0.166 µM (active)	0.0264 µM (active)	0.0743 µM (active)	0.0526 µM (active)	0.0469 µM (active)	0.0332 µM (active)	0.0662 µM (active)	0.296 µM (active)	0.059 µM (active)	–	–	–
COc1cccc2c1C(=O)c1c(O)c3c(c(O)c1C2=O)C[C@@](O)(C(=O)CO)C[C@@H]3O[C@H]1C[C@H](N)[C@@H](O)[C@H](C)O1	inactive	inactive	0.743 µM (active)	0.209 µM (active)	0.59 µM (active)	1.18 µM (active)	0.469 µM (active)	2.64 µM (active)	2.35 µM (active)	2.09 µM (active)	0.743 µM (active)	0.935 µM (active)	–	–	–	–
